HTT aggregate: mutant huntingtin aggregation inhibition; Potency, µM (highest dose often 46.1 µM), inactives show top-dose activity change, negative = inhibition, usual class: inhibitors; PC12 HttQ103-GFP aggregates, Acumen cytometry, 40 h; hit rate 1.1% among 220,000; AID 1688; further: potency means the concentration at half of the fitted maximal effect; on the % scale 0 is the no-effect control and ±100 the full control effect; nearly all actives have a fitted effect of over 60% in size
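Steps: seed 1500 PC12 HTTQ103-GFP cells/well; add tebufenozide, 100 nM final; add compound titration; add ATPLite reagent; quantify GFP aggregates by laser scanning cytometry.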
HTT cytoprotect: protects HTT-Q103 PC12 cells, measured by ATP | PC12 HTT-Q103 induced, cytoprotection, ATP luminescence, 40 h | Potency, µM (top dose mostly 56.4 µM), for the others: cytoprotection (ATP increase), most hits filed as activators | hit rate 0.14% among 230,000 | AID 1471; further: potency means the concentration at half of the fitted maximal effect; % of control where 0% means no effect; nearly all actives have a fitted effect of over 45% in size
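Huntington model: PC12 line, ecdysone-inducible HTTQ103 exon1–GFP, tebufenozide 100 nM. Test articles in a dose series. Endpoint luminescence from cellular ATP.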
HPGD block: blocks human HPGD enzyme activity; P15428; Potency, µM, without a hit: at the top dose activity change, negative = inhibition, hits mostly inhibitors; hit rate 4.3% among 150,000; purified HPGD, NADH fluorescence kinetic, PGE2 substrate; active means well fitted inhibition curve with a large enough effect, not every such curve was filed as active; inconclusive means small, poorly fitted or top-dose-only effect, or another doubt; inactive means no such curve, though single readings can be large or run the other way; further: potency means the concentration at half of the fitted maximal effect; on the % scale 0 is the no-effect control and ±100 the full control effect
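NADH formation kinetics: reaction with 30 uM PGE2 and 1 mM NAD+ (final), 20 nM enzyme, Tris-HCl pH 8 with Tween 20, after 15 min compound preincubation at room temperature. Fluorescence change, last versus first of five reads.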
PNC assembly inh: blocks assembly of the perinucleolar compartment. activity change (PNC), negative = inhibition, % at 10 µM. hit rate 3.1% among 140,000. PC3M PTB-GFP, PNC prevalence imaging, 16 h; active compounds read low;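 active means readout at or below -70, meaning at least 70% loss of cells showing the perinucleolar compartment, a nuclear body marking cancer cells; inconclusive means readout between -30 and a set limit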;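 further: plate controls were DMSO wells for no effect and camptothecin positive control wells for full effect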
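Read-out is percentage of cells bearing a perinucleolar compartment, from automated 20x imaging of fixed, Hoechst-stained PC3M PTB-GFP cells. Cells were seeded 4 h, then exposed 16 h to compound (23 nl of library stock) in duplicate plates.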
CBFb-RUNX1 inh: blocks binding between human CBF-beta and RUNX1; Q01196+Q13951; 230,000 tested, under 10 active; Potency, µM (top dose mostly 59.8 µM), inactives show top-dose activity, negative = inhibition, most hits filed as inhibitors; AlphaScreen CBFb-His/RUNX1-biotin binding, biochemical; further: % of control where 0% means no effect
Target sequence (Q01196 whole entry, looked up): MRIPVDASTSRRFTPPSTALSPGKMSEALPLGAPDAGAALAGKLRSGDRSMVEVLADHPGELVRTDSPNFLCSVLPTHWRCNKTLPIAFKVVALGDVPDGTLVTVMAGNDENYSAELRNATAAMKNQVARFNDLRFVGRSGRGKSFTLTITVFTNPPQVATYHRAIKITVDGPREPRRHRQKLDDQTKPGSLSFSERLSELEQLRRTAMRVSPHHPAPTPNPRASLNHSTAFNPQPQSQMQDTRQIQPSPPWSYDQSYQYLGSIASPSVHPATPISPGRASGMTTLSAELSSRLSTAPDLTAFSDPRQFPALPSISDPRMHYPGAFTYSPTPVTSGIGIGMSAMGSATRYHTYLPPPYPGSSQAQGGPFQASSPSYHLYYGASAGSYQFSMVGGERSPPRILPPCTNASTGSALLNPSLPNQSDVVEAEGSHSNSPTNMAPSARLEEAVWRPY
Target sequence (Q13951 whole entry, looked up): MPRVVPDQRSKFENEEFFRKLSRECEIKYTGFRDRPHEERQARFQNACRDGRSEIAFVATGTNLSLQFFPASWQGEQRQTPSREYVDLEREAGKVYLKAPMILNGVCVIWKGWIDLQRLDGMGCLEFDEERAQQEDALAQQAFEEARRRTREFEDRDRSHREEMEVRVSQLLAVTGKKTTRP
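Proteins preincubated together for 20 min at RT before compound addition; 15 min later, nickel and streptavidin beads were added and left 90 min prior to AlphaScreen measurement.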
ALDH1A1 inh: inhibitors of human aldehyde dehydrogenase 1A1; P00352; Purified ALDH1A1, NADH fluorescence, propionaldehyde substrate; Potency, µM (doses to about 75.3 µM), inactives show at the highest dose activity, negative = inhibition, usual class: inhibitors; hit rate 7.3% among 220,000; AID 1030; active means well fitted inhibition curve with a large enough effect, not every such curve was filed as active; inconclusive means small, poorly fitted or top-dose-only effect, or another doubt; inactive means no such curve, though single readings can be large or run the other way;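 further: potency means the concentration at half of the fitted maximal effect; plate controls were no enzyme wells and a reference inhibitor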
* hit, by the source's call; [ ] = remark or other dose. An excerpt weighted towards active compounds, which were near 11% of everything screened. Unless noted, the call rests on the fitted dose curve; in most records, active means well fitted curve in the direction sought with a large enough effect; inconclusive means small, poorly fitted or top-dose-only effect, or another doubt; inactive means no such curve, though single readings can be large; an effect the other way counts as inactive or inconclusive.

OCCNCCOc1ccccc1-c1ccccc1 was read as HTT aggregate inconclusive, HTT cytoprotect 31.3%, HPGD block 3.0%, PNC assembly inh 10.7, CBFb-RUNX1 inh 0.9% and ALDH1A1 inh -12.1%.
For COc1cccc(Cn2c(=O)c(-c3ccccc3)nc3cnc(N(C)C)nc32)c1 the results were HTT cytoprotect -32.8%, HPGD block inconclusive and ALDH1A1 inh inconclusive.
Screening Cn1c(Cn2c(=O)sc3ccccc32)nnc1SCc1ccccn1 returned HTT aggregate 1.5%, HTT cytoprotect 8.6%, PNC assembly inh -4.7, CBFb-RUNX1 inh 1.5% and ALDH1A1 inh 2µM*.
ON=C1CCCCC1 was read as HTT cytoprotect -15.0%, HPGD block -2.0%, CBFb-RUNX1 inh 0.2%[21.7 µM] and ALDH1A1 inh 2.2%.
Screening Cc1cc(C)nc(SCC(=O)c2ccc(O)cc2O)n1 returned HTT aggregate -7.7%, HTT cytoprotect 0.2%, HPGD block -19.2%, PNC assembly inh -92.1*, CBFb-RUNX1 inh -2.6% and ALDH1A1 inh 10.9%.
`c1ccc(C(c2cccc3c2ccc2ccccc23)[C@H](c2ccccc2)c2cccc3c2ccc2ccccc23)cc1` (some centres undefined) gave HPGD block -13.6% and ALDH1A1 inh -1.7%[13.5 µM].
For COCCNC(=O)CN1CCCCCC1 the results were CBFb-RUNX1 inh -10.0% and ALDH1A1 inh inconclusive.
Screening O=[N+]([O-])/C(C(Cl)=C(Cl)Cl)=C(/NC1CC1)Sc1ccccc1 returned HTT aggregate -3.2%, HTT cytoprotect -7.4%, CBFb-RUNX1 inh 3.5% and ALDH1A1 inh 17.8µM*.
`O=C1/C(=C/c2ccc(N3CCOCC3)o2)SC(=Nc2ccccc2)N1CCc1c[nH]c2ccccc12` gave HTT aggregate inconclusive, HTT cytoprotect -114.5%, HPGD block -17.5%, PNC assembly inh inconclusive, CBFb-RUNX1 inh -18.8% and ALDH1A1 inh inconclusive.
`O=C1CC(Nc2ccccc2)C(=O)N1CCc1ccccc1` (centres undefined) gave HTT aggregate -9.7%, HTT cytoprotect 23.1%, HPGD block 1.9%, PNC assembly inh 52.3, CBFb-RUNX1 inh -1.2% and ALDH1A1 inh 3.3%.
Cc1cccc(CNc2ccnc(-c3ccoc3)n2)c1 was read as HTT cytoprotect 6.2%, HPGD block inconclusive and ALDH1A1 inh 12.6µM*.
For COc1ccc(C)cc1NC(=O)CN(C)S(=O)(=O)c1cc(C)ccc1OC the results were HTT aggregate inconclusive, HTT cytoprotect 25.6%[10 µM], HPGD block -0.3%, PNC assembly inh 8.6, CBFb-RUNX1 inh 13.7% and ALDH1A1 inh 10.8%.
For CCOC(=O)CNC(=O)c1cc(-c2ccc3c(c2)OCCO3)oc1C the results were HTT aggregate -4.0%, HTT cytoprotect -8.5%, HPGD block -23.6%, PNC assembly inh inconclusive, CBFb-RUNX1 inh 1.9% and ALDH1A1 inh inconclusive.
`Cc1ccc(O)c(-c2cc(C(=O)NCc3ccc4c(c3)OCO4)[nH]n2)c1` gave HTT aggregate 6.2%, HPGD block 3.16µM*, PNC assembly inh 20.2, CBFb-RUNX1 inh 1.3% and ALDH1A1 inh inconclusive.
O=C(CSc1nnc(CNC(=O)c2ccccc2F)o1)Nc1ccc2c(c1)OCO2 was read as HTT aggregate 2.9%, HTT cytoprotect -24.3%, CBFb-RUNX1 inh 0.6% and ALDH1A1 inh inconclusive.
Screening FC(F)(F)c1nc(N2CCCC2)ncc1-c1nnnn1-c1ccc(Cl)cc1 returned HTT aggregate inconclusive, HTT cytoprotect 3.55µM*, HPGD block -24.2%, PNC assembly inh -25.4, CBFb-RUNX1 inh 15.7% and ALDH1A1 inh -12.2%.
`CCC(OC(=O)c1ccco1)C(=O)NCc1ccc(C)cc1` (centres undefined) gave HTT aggregate 5.1%, HTT cytoprotect -0.9%, HPGD block 28.2µM*, PNC assembly inh 35.9, CBFb-RUNX1 inh 3.5% and ALDH1A1 inh -2.8%.
`COc1ccc(-c2cc(=O)[nH]c(NCc3ccccc3)n2)cc1` gave HTT aggregate 3.98µM*, HTT cytoprotect -6.2%[0.074 µM], HPGD block -9.4%, PNC assembly inh 23.0, CBFb-RUNX1 inh -6.2% and ALDH1A1 inh inconclusive.
`O=C1N2CCSC2=NC1(Nc1nccs1)C(F)(F)F` (centres undefined) gave HTT aggregate -3.9%, HTT cytoprotect 2.3%[0.074 µM], HPGD block -9.6%, PNC assembly inh -5.3, CBFb-RUNX1 inh -4.3% and ALDH1A1 inh 8.7%.
C=CCOC(=O)C1=C(C)NC(SC)=C(C#N)C1c1ccc(OCC)cc1 (centres undefined) was read as HTT aggregate 0.2%, HTT cytoprotect -13.8%[0.074 µM], PNC assembly inh -1.9, CBFb-RUNX1 inh 15.6% and ALDH1A1 inh 20µM*.
N#C/C(=C\c1ccc(-c2ccccc2[N+](=O)[O-])o1)C(=O)Nc1nc(-c2cccs2)cs1 was read as HTT aggregate 7.9%, HTT cytoprotect -0.1%[10 µM], HPGD block -13.9%, PNC assembly inh -0.1, CBFb-RUNX1 inh 7.0% and ALDH1A1 inh 1.78µM*.
For O=C(NCc1ccc2c(c1)OCO2)c1cccnc1Cl the results were HTT aggregate 6.7%, HTT cytoprotect -16.8%, CBFb-RUNX1 inh 19.4% and ALDH1A1 inh 2.4%.
`Cc1nc2ccccc2c2oc(C(=O)N3CCN(C(=O)c4ccco4)CC3)cc12` gave HTT aggregate -11.0%, HTT cytoprotect -5.9%[10 µM], HPGD block -21.6%, PNC assembly inh 27.3, CBFb-RUNX1 inh -2.0% and ALDH1A1 inh inconclusive.
Screening CCCCP(=O)(CCCC)c1ccccc1C(=O)O returned HTT aggregate 11.2%, HTT cytoprotect -6.9%[10 µM], HPGD block -8.5%, PNC assembly inh 37.7, CBFb-RUNX1 inh 12.6% and ALDH1A1 inh 0.5%.

Screening data deposited in PubChem BioAssay by National Center for Advancing Translational Sciences (NCATS).
